# Assays:
# Experiment in all cases: PBM binding z-score (relative to random genomic background probes); higher = stronger binding; sequences stand for … in GC…GCGATTGACAGCGTAGAATGAAGG
# [1] = tested on: FXR:RXRa (NR concentration 270 nM, RXRa partner concentration 90 nM)
# How it was run: (§1)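 Scanned fluorescence from custom Agilent 4×180K protein-binding microarrays was regression-normalized. Binding z-scores use random background probes as reference. Ligand-free nuclear receptor dimers were incubated on the arrays for 1 h and detected with antibodies against each partner (one per run).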
# [2] = tested on: LXRa:RXRa (NR concentration 270 nM, RXRa partner concentration 90 nM)
# How it was run: as §1
# [3] = tested on: LXRa homodimer (NR concentration 270 nM)
# How it was run: as §1
# [4] = tested on: LXRb:RXRa (NR concentration 270 nM, RXRa partner concentration 90 nM)
# How it was run: as §1
# [5] = tested on: LXRb homodimer (NR concentration 270 nM)
# How it was run: as §1
# [6] = tested on: PPARa:RXRa (NR concentration 270 nM, RXRa partner concentration 90 nM)
# How it was run: as §1
# [7] = tested on: PPARg:RXRa (NR concentration 180 nM, RXRa partner concentration 90 nM)
# How it was run: as §1
# [8] = tested on: PPARg:RXRa 270nM:90nM, anti-RXR (NR concentration 270 nM, RXRa partner concentration 90 nM)
# How it was run: as §1
# [9] = tested on: PPARg:RXRa 30nM:10nM, anti-RXR (NR concentration 30 nM, RXRa partner concentration 10 nM)
# How it was run: as §1
# [10] = tested on: PPARg:RXRa 90nM:30nM, anti-RXR (NR concentration 90 nM, RXRa partner concentration 30 nM)
# How it was run: as §1
# [11] = tested on: PPARg:RXRa DBDmut IVT, anti-RXR (DBD mutation: RXRa K156A/R161A, NR concentration 270 nM, RXRa partner concentration 90 nM)
# How it was run: as §1
# [12] = tested on: PPARg:RXRa IVT, anti-PPARg (NR concentration 270 nM, RXRa partner concentration 90 nM)
# How it was run: as §1
# [13] = tested on: PPARg DBDmut:RXRa IVT, anti-PPARg (DBD mutation: PPARg1 K132A/R137A, NR concentration 270 nM, RXRa partner concentration 90 nM)
# How it was run: as §1
# [14] = tested on: PPARg DBDmut IVT, anti-PPARg (DBD mutation: PPARg1 K132A/R137A, NR concentration 270 nM)
# How it was run: as §1
# [15] = tested on: PPARg homodimer (NR concentration 180 nM)
# How it was run: as §1
# [16] = tested on: PXR:RXRa (NR concentration 270 nM, RXRa partner concentration 90 nM)
# How it was run: as §1
# [17] = tested on: PXR homodimer (NR concentration 270 nM)
# How it was run: as §1
# [18] = tested on: RARa:RXR (NR concentration 270 nM, RXRa partner concentration 90 nM)
# How it was run: as §1
# [19] = tested on: RARa homodimer (NR concentration 270 nM)
# How it was run: as §1
# [20] = tested on: RARb:RXRa (NR concentration 270 nM, RXRa partner concentration 90 nM)
# How it was run: as §1
Sequence,PBM binding z-score [1],PBM binding z-score [2],PBM binding z-score [3],PBM binding z-score [4],PBM binding z-score [5],PBM binding z-score [6],PBM binding z-score [7],PBM binding z-score [8],PBM binding z-score [9],PBM binding z-score [10],PBM binding z-score [11],PBM binding z-score [12],PBM binding z-score [13],PBM binding z-score [14],PBM binding z-score [15],PBM binding z-score [16],PBM binding z-score [17],PBM binding z-score [18],PBM binding z-score [19],PBM binding z-score [20]
CCTTACGGGTCAATCCAGGTTATAGCATCGGAGT,5.24,6.46,0.547,4.05,0.285,4.76,3.53,3.75,1.26,2.54,3.11,3.6,0.439,-0.233,1.18,5.42,0.705,3.74,0.489,3.44
ATCTCTAGGTAAAGTTCAGTCAAAGATCGATAGA,1.73,3.21,2.37,1.64,0.899,2.44,3.53,4.45,2.64,4.1,1.91,2.68,1.08,1.44,1.63,2.32,1.93,1.48,1.68,2.55
TCATATAGGTAAATGCTAGGTCAAAGTCCGATCT,1.83,3.8,5.26,2.45,0.769,2.57,1.76,2.81,3.96,3.47,4.1,3.27,0.472,1.99,1.7,1.98,1.11,2.7,1.22,1.88
CTCGAAAGGTCGTGCTCAGGCGAGTATACCAAAC,5,3.56,-0.183,2.93,-0.132,5.03,2.05,3.49,0.448,1.95,0.449,1.53,0.141,-0.559,0.928,2.68,-0.312,3.16,-0.0786,3.98
CAAACTAGGTCACCGGAAGGTCAAGGTCCGCATG,5.96,5.56,3.66,4.58,0.998,5.83,9.82,7.78,5.66,8.09,8.67,8.88,2.07,0.589,8.45,5.6,1.49,7.28,2.79,5.37
CGTCCAAGGTCAATGCTAGGGCAGTGAAAGCATT,6.49,4.8,0.528,3.57,0.446,5.03,3.68,4.65,1.05,3.08,2.64,3.52,0.232,-0.81,2.06,3.68,0.492,4.3,-0.245,5.2
CCGACTGGGGCAAAGGTTACCGTACTCAGTACGA,1.69,1.59,-0.472,1.95,-1.15,5.78,10.6,9.35,9.56,9.91,4.82,5.85,0.024,-0.75,1.93,2.04,-0.837,3.75,-0.437,2.39
CGTGCTAGGTCATGGTCAGCTAATCTACAGTATG,3.55,2.46,0.0428,1.84,-0.338,3.36,2.98,2.8,0.471,2.11,4.45,4.25,0.168,-0.51,1.36,1.5,-0.399,2.51,-0.32,3.94
ATCTCTAGGTAACCAAGTTCAGTGCATGCCGAAC,0.755,1.14,0.876,0.833,0.777,1.38,0.901,0.936,0.401,0.474,3.99,3.29,0.293,0.732,0.815,2.2,2.24,1.03,0.856,1.37
CGTTAAAGTTCAAGGTAACGTAACAGAAAGCAGC,6.06,5.3,2.94,3.2,1.15,4.56,3.3,4.01,1.81,3.27,0.894,2.08,0.767,0.8,1.94,3.79,2.16,2.94,2.05,4.96
TCTTGTAGATCAGCCGGTTAAGAAAGCTGGCCAA,-0.161,0.143,-0.223,0.0561,-0.394,0.168,-0.791,1.24,2.52,1.74,1.7,-0.0533,-0.491,0.198,-0.81,-0.0108,-0.447,0.0162,-0.458,-0.316
ATCGAAAGGTCGACAAGGTGAGTATACACCGTTT,4.68,3.45,0.283,3,0.522,4.41,2.79,3.21,1.2,2.21,0.456,1.98,1.72,1.65,1.43,2.86,0.683,3.78,0.202,4.02
ACTTACGGGTCAACCAGGTTATAGCACGCGTATA,7.15,5.03,0.836,4.26,0.9,5.69,6,5.69,3.07,4.26,3.23,4.21,2.29,2.39,4.29,4.77,1.62,5.34,1.57,4.17
CGTCCAAGGTCAATGCTAGGTCAGTAAAAGCATT,6.68,5.2,2.38,4.32,0.868,5.23,4.37,4.46,1.9,3.08,3.36,4.08,0.0708,-0.363,5.6,4.82,1.32,6.12,1.53,5.32
ACAGACAGGTGATGAAGGTCACTCAGGCTATCAT,1.77,2.17,0.813,1.96,0.00655,2.75,1.62,1.8,0.565,1.21,0.771,1.97,0.688,0.177,2.08,2.81,2.02,2.83,0.664,3.03
CAAACTAGGTCACGAAAGGTCAAAGTCGAATGAC,7.74,8.37,7.89,7.46,2.8,6.76,10.7,8.68,7.48,8.74,8.54,9.04,3.28,2.22,5.79,7.14,2.95,7.8,3.54,5.84
GCTAGCAGGCAATTTGGGTCACTCAATGACGGGC,0.195,0.398,-0.578,0.171,-0.943,2.23,0.983,0.964,-0.305,0.409,2.45,2.92,0.145,-1.09,-0.111,0.273,-0.523,1.08,-0.688,0.971
GCTAGCAGGCCATTTGGGTCAATCAATGACGGGC,0.192,0.264,-0.476,0.271,-0.737,1.4,0.636,0.364,-1.07,-0.156,1.77,1.92,-1.29,-0.902,-0.569,0.511,0.261,0.95,-0.573,1.3

# — the supplement of paper PMC6555819
